# Reference: PubChem BioAssay AID652062 (Broad Institute, 2013)
# The campaign covered roughly 1,400 compounds. About 1,100 (79%) were called active.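 The calls were made as follows: active = fitted half-maximal concentration of a falling signal no higher than twice the top valid dose in every test run; inconclusive = runs disagree, or flat partial inhibition, or poor fit; inactive = every run inactive: flat, wrong direction, or potency beyond limit.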 The set was probably picked from earlier hits. A selection follows. Results with a measured potency or affinity are listed apart.
# Experiment: HIV-1 AD8 envelope cell-cell fusion blockers – cherry-pick, dose response (AID 652062)
# Settings: HeLa-AD8 Env / CEM-CCR5 cell fusion, luciferase; at 35 µM (top of the series) unless noted
row,Compound,"activity change, negative = inhibition"
1,Cc1onc(-c2ccccc2)c1C(=O)OCCOc1cccc(Cl)c1,-18.8%
2,CC1(C)N=C(N)N=C(N)N1CCCCc1ccccc1,3.6%
3,CS(=O)(=O)N1CCN(c2ccccc2NC(=O)C(c2ccccc2)c2ccccc2)CC1,38.4%
4,O=C(O)C[C@@H]1C=C[C@H](NC(=O)Nc2ccccc2)[C@H](CO)O1,-16.5%
5,O=C(O)C[C@@H]1CC[C@@H](NC(=O)c2ccncc2)[C@H](CO)O1,28.7%
6,O=C(O)C[C@@H]1C=C[C@@H](NC(=O)Nc2ccccc2)[C@H](CO)O1,11.3%
7,Cc1cccc(C)c1N(CC(O)Cn1c2ccccc2c2ccccc21)S(C)(=O)=O (stereo not drawn),16%
8,C[C@@H]1CN([C@H](C)CO)S(=O)(=O)c2ccc(-c3ccncc3)cc2O[C@@H]1CN(C)Cc1ccc(Oc2ccccc2)cc1,160%
9,Cc1ccc(-c2ccc3c(c2)O[C@@H](CN(C)Cc2cccnc2)[C@H](C)CN([C@H](C)CO)S3(=O)=O)cc1,-56.7%
10,COc1ccccc1C#Cc1ccc2c(c1)O[C@@H](CN(C)Cc1ccncc1)[C@H](C)CN([C@H](C)CO)S2(=O)=O,10.1% [at 16 µM]
11,COc1ccccc1CN1C(=O)CN(C2CCCCCC2)C(=O)C1c1ccc(F)cc1 (stereo not drawn),20.3%
12,Cc1ccc(-n2nc3c(c2NC(=O)c2ccco2)CS(=O)C3)cc1 (stereo not drawn),-28.9%
13,COc1ccccc1CN(C)C(=O)CN1CCN(C(=O)c2cccs2)CC1,-1.14%
14,O=C(C[C@@H]1C[C@H]2c3cc(NC(=O)C4CCOCC4)ccc3O[C@H]2[C@@H](CO)O1)NCc1ccccc1,37.3%
15,O=C(C[C@H]1C[C@@H]2c3cc(NC(=O)C4CCC4)ccc3O[C@@H]2[C@@H](CO)O1)NCc1ccc2c(c1)OCO2,25.6%
16,O=C(C[C@H]1C[C@@H]2c3cc(NC(=O)C4CCC4)ccc3O[C@@H]2[C@@H](CO)O1)NCC(F)(F)F,7.19%
17,CN(C)C(=O)C[C@H]1C[C@@H]2c3cc(NC(=O)NC4CCCCC4)ccc3O[C@@H]2[C@H](CO)O1,-20.7%
18,O=C(C[C@@H]1C[C@@H]2c3cc(NC(=O)C4CCOCC4)ccc3O[C@@H]2[C@H](CO)O1)NCCc1ccccc1,-21%
19,O=C(C[C@@H]1C[C@H]2c3cc(NC(=O)NC4CCCCC4)ccc3O[C@H]2[C@@H](CO)O1)NCc1ccncc1,17.5%

row,Compound,"activity change, negative = inhibition"
1,O=C(C[C@@H]1C[C@@H]2c3cc(NC(=O)C4CCC4)ccc3O[C@@H]2[C@@H](CO)O1)NCc1ccc2c(c1)OCO2,48.6%
2,O=C(C[C@@H]1C[C@@H]2c3cc(NC(=O)C4CCC4)ccc3O[C@@H]2[C@@H](CO)O1)NCC(F)(F)F,37%
3,O=C(C[C@H]1C[C@H]2c3cc(NC(=O)C4CCC4)ccc3O[C@H]2[C@@H](CO)O1)NCc1ccc2c(c1)OCO2,38.8% [at 30 µM]
4,O=C(C[C@@H]1C[C@@H]2c3cc(NC(=O)c4ccc5c(c4)OCO5)ccc3O[C@@H]2[C@@H](CO)O1)NCc1ccc(Oc2ccccc2)cc1,0.613% [at 16 µM]
5,O=C(C[C@H]1C[C@H]2c3cc(NC(=O)Cc4ccncc4)ccc3O[C@H]2[C@@H](CO)O1)NCc1ccncc1,20.8%
6,O=C(C[C@@H]1C[C@@H]2c3cc(NC(=O)Nc4ccccc4)ccc3O[C@@H]2[C@@H](CO)O1)NCc1ccccc1,42.6% [at 30 µM]
7,COc1ccc(S(=O)(=O)N(C)C[C@@H]2Oc3ccc(NC(=O)C4CCCCC4)cc3CC(=O)N([C@@H](C)CO)C[C@@H]2C)cc1,5.28% [at 16 µM]
8,O=C(N[C@@H]1CC[C@H](CCNS(=O)(=O)c2ccc(F)cc2)O[C@@H]1CO)C1CC1,21.6%
9,C[C@H]1NC(=O)[C@@]2(C)[C@H](c3ccccc3)[C@H]3COc4ccccc4[C@@H]3N2C1=O,80.3%
10,COc1cc2c(cc1OC)C(=O)N1[C@H]3c4cc(Cl)ccc4OC[C@@H]3[C@H](c3ccccc3)[C@]1(C)C(=O)N2,-26.3%
11,C[C@@]12C(=O)N(Cc3ccco3)CC(=O)N1[C@H]1c3ccccc3OC[C@@H]1[C@@H]2c1ccccc1,2.22%
12,Cc1cc(Cl)ccc1OCC(=O)NNC(=O)C1CSC2(C)CCC(=O)N12 (stereo not drawn),1.11%
13,COc1ccc([Si](C)(C)[C@H]2[C@H](CCO)O[C@@]3(C(=O)N(Cc4cccc(N5CCOC5=O)c4)c4ccccc43)[C@@H]2C)cc1,108%
14,COc1ccc(S(=O)(=O)N2CCCCC2)cc1NC(=O)CN(Cc1ccco1)Cc1ccco1,-14.6%
15,COc1ccc(S(=O)(=O)N2CCCCC2)cc1NC(=O)CCCOc1ccc(C)cc1,3.18%
16,CCCCCCOc1ccc(OC(=O)c2ccncc2)cc1,-6.3%
17,COc1ccc(-c2c(C)nn3c(C(F)(F)F)cc(C)nc23)cc1,123%
18,CSc1ncccc1C(=O)OCC(=O)Nc1ccc(C)c(S(=O)(=O)N2CCOCC2)c1,-12.3% [at 16 µM]
19,O=C(COC(=O)c1cc(S(=O)(=O)N2CCOCC2)ccc1O)NCc1ccc2c(c1)OCO2,28.5%
